In the library only some 32% were active in any assay of this set; here they are far more common.
PostGolgi yeast: growth inhibition of a yeast mutant, post-Golgi transport screen; post-Golgi transport phenotypic cell assay; inhibition, % at 10 µM; 98,000 tested, 0.9% active;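 further: yeast cells grown in 1536-well plates; yeast grown about 18 h at 30C before absorbance read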
CYP2C9 inhib: human CYP2C9 inhibition; P11712; CYP2C9 Supersomes, luciferin-H conversion, luminescence; inhibition, % at 5 µM; 96,000 tested, 20% active; AID 777;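 active means blocking of liver enzyme CYP2C9 beyond about 50% at 5 µM, limit read from the data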
Target sequence (P11712 whole entry, looked up): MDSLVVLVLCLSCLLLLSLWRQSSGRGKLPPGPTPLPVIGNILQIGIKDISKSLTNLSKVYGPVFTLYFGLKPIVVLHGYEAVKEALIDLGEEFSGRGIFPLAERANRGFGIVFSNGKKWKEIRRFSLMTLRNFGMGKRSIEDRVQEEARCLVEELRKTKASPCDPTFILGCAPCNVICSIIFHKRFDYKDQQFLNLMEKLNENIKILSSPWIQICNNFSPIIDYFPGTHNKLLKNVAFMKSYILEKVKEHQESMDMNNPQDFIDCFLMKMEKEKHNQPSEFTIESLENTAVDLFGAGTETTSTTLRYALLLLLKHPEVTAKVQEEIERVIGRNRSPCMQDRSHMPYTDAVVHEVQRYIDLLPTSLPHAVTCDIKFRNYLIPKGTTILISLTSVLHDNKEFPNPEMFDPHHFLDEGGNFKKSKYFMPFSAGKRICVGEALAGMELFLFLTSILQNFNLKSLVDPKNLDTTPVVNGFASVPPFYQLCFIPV
CYP2C19 act: cytochrome P450 2C19 (human) activation; 96,000 tested, under 10 active; activation factor at 5 µM; recombinant CYP2C19, luciferin-H EGE luminescence; active compounds read high; 0 = fully inhibited enzyme, 1 = untreated enzyme;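 active means activation factor of at least 2 at 5 µM in the primary screen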;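 further: 0 = wells with 2.5 mM tranylcypromine and 1 = vehicle-only wells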
PostGolgi ctrl: growth of the yeast control strain, post-Golgi counter-screen | inhibition, % at 10 µM | 98,000 tested, 5% active | efflux-deficient yeast background strain, growth absorbance A615, 16 h | AID 738
CYP2C19 inh: human CYP2C19 inhibition; CYP2C19 Supersomes, luciferin-H EGE luminescence, 30 min; 96,000 tested, 21% active; AID 778; inhibition, % at 5 µM;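 active means CYP2C19 inhibition above a set limit at 5 µM in the primary screen, cut at about 50% in these data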;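 further: plate controls were negative control wells for no effect and 2.5 mM tranylcypromine positive control for full effect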
CYP2C9 activ: increases human cytochrome P450 2C9 activity. P11712. 96,000 tested, 1.4% active. recombinant CYP2C9, luciferin-H conversion, luminescence; active compounds read high; factor 1 = untreated enzyme, 0 = blocked. AID 1024. activation factor at 5 µM;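 active means activation factor of 2 or more for CYP2C9 at a 5 µM dose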;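 further: 0 = sulfaphenazole-blocked wells and 1 = vehicle-only wells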
* marks the source's active call; other numbers are inactive results; . = not tested or not shown. Unless noted, no stated cut-off is given here; in the data, active means inhibition above about 30%; inactive means the rest.

SMILES	PostGolgi yeast	CYP2C9 inhib	CYP2C19 act	PostGolgi ctrl	CYP2C19 inh	CYP2C9 activ
O=C(NCc1ccc(F)cc1)c1cnc(-c2ccccn2)nc1C(F)(F)F	7	14	1	6	-1	0.9
O=C(Nc1ccc(Cl)cc1)N1CCC(c2nc(-c3ccccc3Cl)no2)CC1	11	5	1	40*	0	0.9
CCCC(=O)Nc1cnc(NC(=O)c2cccc(F)c2)cc1C	-4	23	0.3	27	68*	0.8
CCOc1ccc(-c2cc(CCCC(=O)NCCc3ccc(OC)c(OC)c3OC)no2)cc1	-1	66*	0.8	5	22	0.3
Cc1cccc(OCC(=O)OCC(=O)c2c(N)n(C)c(=O)n(C)c2=O)c1C	6	-7	1.1	3	-6	1.1
Cc1ccc(S(=O)(=O)N2CCCC(C(=O)NCCc3ccc4c(c3)OCO4)C2)cc1 (stereo not given)	-4	36	0.5	5	49	0.6
O=C(COc1ccc(-n2cnnn2)cc1)NC(=O)NCc1ccccc1	-8	16	0.8	11	17	0.8
COCc1cc(C)nc2sc(C(=O)OC(C)C)c(N)c12	4	72*	0.2	-4	85*	0.3
COc1ccccc1-c1cc(C(=O)NCc2ccc(Cl)cc2)no1	8	-220	0.7	6	29	3.2*
CCOc1cc(N2CCOCC2)c(OCC)cc1NC(=O)C(NC(=O)c1ccco1)C(C)C (stereo not given)	-6	-2	0.9	0	10	1
COC(=O)/C(=C(/F)SCC(C)=O)C(F)(F)F	2	69*	0.9	4	7	0.3
CN(C)CC(C)(C)CNS(=O)(=O)CC12CCC(CC1=O)C2(C)C (stereo not given)	8	5	1	1	-2	1
Cc1cnc(C(=O)Nc2ccccc2-c2ccc(C)o2)cn1	1	89*	1	8	-4	0.1
CCc1ccc(NC(=O)N(C2CCC(C)CC2)C2CCN(C(C)=O)CC2)cc1 (stereo not given)	10	7	1	3	-1	0.9
CCN(CCCNC(=O)CN(C)S(=O)(=O)c1cccc2nsnc12)c1ccccc1	-1	74*	0.6	1	37	0.3
CCOc1ccc(CNC(=O)CCCOc2cc(=O)n(C)c3ccccc23)cc1	-1	78*	0.3	8	69*	0.2
CNC(=O)CN(c1ccc2c(c1)OCCO2)S(C)(=O)=O	-6	-33	1.1	-3	-6	1.3
CCOc1ccc(C(=O)NCc2ccncc2)cc1	-5	14	0.6	10	37	0.9
CN(C(=O)CSC1=Nc2ccccc2C2=NC(c3ccccc3)C(=O)N12)C1CCCCC1 (stereo not given)	7	41	0.8	-8	16	0.6
CCC(CC)C(=O)N1c2ccc(F)cc2CCC1C (stereo not given)	-5	74*	0.6	-10	43	0.3
Cc1ccccc1N1C(=O)N(c2cccc(C(F)(F)F)c2)C2CS(=O)(=O)CC21 (stereo not given)	6	20	0.4	39*	63*	0.8
COc1ccc(S(=O)(=O)N(CCCN2CCOCC2)Cc2cccc(OC)c2OC)cc1	-7	6	0.4	18	58*	0.9
COc1ccc(OC)c(-c2cc(C(=O)NCCCn3ccnc3)no2)c1	-4	22	0.2	-2	75*	0.8
CCc1c(C)c2ccc(OCC(=O)OC)cc2oc1=O	0	17	0.4	28	59*	0.8
CCOC(=O)C1CCCN(c2c(NCCCN3CCCC(C)C3)c(=O)c2=O)C1 (stereo not given)	-2	10	1	1	2	0.9
SMILES	PostGolgi yeast	CYP2C9 inhib	CYP2C19 act	PostGolgi ctrl	CYP2C19 inh	CYP2C9 activ
COCCNC(=O)c1noc2c1CCc1cc(OC)ccc1-2	9	59*	0.8	28	20	0.4
CNC(=O)c1cc2cccc(OC)c2oc1=O	1	.	.	5	.	.
O=C(NCCc1ccc(Cl)cc1)C1CCN(c2cnccn2)CC1	-3	66*	0.5	-2	52*	0.3
N#CC1=C(N)N2C(=C(C#N)C13CCCCC3)SC1CCCCC12O (stereo not given)	-1	40	0.6	17	41	0.6
Cc1ccc(C(=O)OCCN2CCN(c3ncc(C(F)(F)F)cc3Cl)CC2)cc1	-2	26	0.8	10	18	0.7
CC(=O)N1CCC(C(=O)Nc2ccccc2)(N(Cc2ccccc2)C(=O)c2cccnc2)CC1	-9	-3	1	-7	1	1
CCCCOc1ccc(S(=O)(=O)NNC(=O)C2Cc3c(ccc4ccccc34)O2)cc1 (stereo not given)	5	38	0.9	25	13	0.6
CCn1ncc(Cl)c1C(=O)NC(C)c1ccccc1 (stereo not given)	-3	20	0.4	2	62*	0.8
Cc1cccc(OCC(=O)OCC(=O)c2c(N)n(C)c(=O)n(C)c2=O)c1	-2	10	0.6	-9	45	0.9
CCOC(=O)c1cccc(NC(=O)CCS(=O)(=O)c2cccs2)c1	-3	89*	0.3	2	72*	0.1
CC1CCC(C(C)C)C(OC(=O)CSc2nc(N)cc(=O)[nH]2)C1 (stereo not given)	-15	-8	0.9	42*	9	1.1
Cc1cc(OC(=O)c2ccc(S(=O)(=O)N(C)C)cc2)cc(=O)o1	-2	-4	1	-2	4	1
CCOC(=O)c1ccccc1NC(=O)CSc1nnc(Cc2cccn2C)n1-c1ccc(F)cc1	-4	57*	0.8	10	24	0.4
O=C(NCc1ccc2c(c1)OCO2)c1cc(-c2ccccc2Cl)on1	-8	-49	0.9	27	12	1.5
CC1C/C(=C/c2cccn2C)C(=O)/C(=C/c2cccn2C)C1 (stereo not given)	12	1	1	41*	4	1
CCC(C)NC(=O)C(CCSC)NC(=O)c1ccccc1 (stereo not given)	-2	35	0.7	5	26	0.6
Cc1nnc(SCC(=O)N2CC(=O)Nc3ccccc32)n1-c1ccccc1	6	-6	1	10	1	1.1
C=C(C)CSc1nnc([C@@H](NC(=O)OC(C)(C)C)C(C)CC)o1 (stereo not given in full)	2	52*	0.2	14	83*	0.5
CC(C)c1ccc(S(=O)(=O)N2CCN(C(=O)c3cccc(F)c3)CC2)cc1	6	67*	0.3	1	67*	0.3
O=C(CSc1nnc(Cc2cccs2)n1-c1ccc(Cl)cc1)NCc1ccc2c(c1)OCO2	-1	54*	0.6	12	35	0.5
COc1ccc(CNC(=O)C(C)NC(=O)c2cc3ccccc3o2)cc1 (stereo not given)	5	76*	0.8	6	23	0.2
Cc1cc(NC(=O)c2ccccc2Cl)c(C(C)C)cc1O	-18	-210	0.3	15	65*	3.1*
CCOC(=O)N1CCN(Cc2nc(-c3ccc(C)cc3)no2)CC1	2	6	1	3	1	0.9
C=CCn1c(-c2ccccc2)n[nH]c1=S	5	.	.	4	.	.
Nc1ccc(C(=O)c2ccccc2C(=O)O)cc1Cl	6	1	0.9	2	7	1
COCCN1C(=O)c2ccccc2C(C(=O)N2CCN(c3ccccn3)CC2)C1c1ccc(F)cc1 (stereo not given)	7	.	.	4	.	.
COc1cccc(C2C(C(=O)c3cc4ccccc4o3)=C(O)C(=O)N2c2cc(C)on2)c1OC (stereo not given)	3	30	1	10	-4	0.7

High-throughput results (PubChem)
